This passage reports growth results from PubChem BioAssay (NCI).

This is part of a sample that, as a whole, favours compounds with a hit. Of some 83,000 tested, about 20% had one in any assay.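 Single-dose data. Exposure time 48 hours. Values below 10 considered active.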 Unmarked numbers belong to inactive results. Calls of active or inactive are those of the source.

Holding throughout (test): NCI-60 one-dose screen, 48 h (100 = growth as untreated, 0 = no growth, -100 = all killed)
Settings in all cases: 10 µM unless noted

The subject of assay [1] is SR leukemia.
Assay [2] has as its system RPMI-8226 leukemia.
Assay [3] concerns OVCAR-8 ovarian.
Assay [4] has as its system OVCAR-5 ovarian.
Assay [5] relates to OVCAR-4 ovarian.
For assay [6], the system named is SK-OV-3 ovarian.
The subject of assay [7] is IGROV1 ovarian.
The test system of assay [8] is OVCAR-3 ovarian.
Assay [9] has as its system HS 578T breast.
The test system of assay [10] is NCI/ADR-RES ovarian.
In assay [11] the test system is T-47D breast.
Assay [12] concerns BT-549 breast.
In assay [13] the test system is MDA-MB-435 melanoma.
The test system of assay [14] is SW-620 colon.
For assay [15], the system named is MCF7 breast.
The test system of assay [16] is HCT-116 colon.
In assay [17] the test system is HCC-2998 colon.
Assay [18] relates to KM12 colon.

For `CCOC(=O)c1c2c(n3ccc(NC(=O)CCN4CCOCC4)cc13)C(=O)c1ncccc1C2=O`, the growth in assay [1] is -2.96% (active); in [2] it was 31.8%; in assay [3], 48%; in [4] it was 88.9%; in assay [5], 37%; in [6] it was 36.6%. The growth was 31.3% in assay [7]; 4.63% (active) in assay [8]; 52% in [9]; 40.5% in assay [10]; 32.6% in assay [11]; 58.3% in assay [12]. Further, the growth in assay [13] is 19.4%; in assay [14] it was 37.2%; in assay [15] it was -31.7% (active); in [16], 21.8%; in [17] it was 42.5%; in [18], 46.2%.
Turning to `COc1ccc(-c2nc(Nc3cc(C)[nH]n3)c3ccccc3n2)cc1`, the growth in [1] is 23.7%; in [2], 50.7%; in assay [3] it was 83.8%; in assay [4] it was 59.8%; in [5] it was 60.1%; in [6], 53.1%. Besides, the growth was 1.47% (active) in assay [7]; 52.2% in assay [8]; 2.72% (active) in [9]; 74.3% in assay [10]; 28.6% in assay [11]; 51.7% in assay [12]. Further, the growth is 26.6% in [13]; 35.4% in assay [14]; 22.1% in assay [15]; 29.5% in [16]; 74.2% in [17]; 18.3% in assay [18].
For `C=C1CC2(OC1=O)C(=O)Nc1ccccc12` (configuration not stated), the growth in assay [1] is 5.16% (active); in [2], 24.4%; in assay [3], 89.4%; in [4] it was 66%; in assay [5] it was 37.3%; in assay [6] it was 115%. The growth in assay [7] was 63%; in [8], 6.75% (active); in assay [9], 83.1%; in assay [10] it was 66.5%; in assay [11], 37.3%; in [12] it was 75.3%. Also, the growth is 49.7% in assay [13]; 4% (active) in [14]; 16.4% in [15]; 31.4% in assay [16]; 90.1% in [17]; 97.3% in assay [18].
Take `CCC(=O)Oc1ccc(/C(=C(\C)c2ccccc2)c2ccc(OCCN(CC)CC)cc2)cc1`: the growth was 43.9% in assay [1]; 68.2% in assay [2]; 87.9% in assay [3]; 91.7% in [4]; 87.5% in assay [5]; 91.4% in [6]. Moreover, the growth in assay [7] is 92.7%; in [8], 97.8%; in assay [9], 51.9%; in assay [10], 93%; in assay [11] it was 43.8%; in assay [12], 86.3%. The growth in assay [13] is 76.1%; in [14] it was 79.4%; in assay [15] it was 37.9%; in assay [16], 62.1%; in assay [17], 103%; in [18], 80.3%.
Consider `CN1CCCCC1CCN1c2ccccc2Sc2ccc(Cl)cc21` (configuration not stated), for which the growth is -22.5% (active) in assay [1]; 56.5% in [2]; 63% in [3]; 91.8% in assay [4]; 57.1% in assay [5]; 59.1% in assay [6]. Further, the growth in [7] is 45.5%; in assay [8], 81.6%; in assay [9], 72.5%; in assay [10], 72.9%; in [11] it was 71.1%; in assay [12] it was 73.8%. Besides, the growth is 27% in [13]; 73.4% in assay [14]; 21.6% in [15]; 30.6% in assay [16]; 61.1% in assay [17]; 60% in assay [18].
Consider `Brc1cccc(-c2nc(-c3ccc4c(c3)OCCO4)co2)c1`, for which the growth is 37.7% [25 µM] in assay [1]; 58.1% [25 µM] in assay [2]; 71.8% [25 µM] in assay [3]; 81.4% [25 µM] in assay [4]; 81% [25 µM] in [5]; 69.7% [25 µM] in assay [6]. The growth in assay [7] was 62.1% [25 µM]; in assay [8] it was 32.7% [25 µM]; in assay [9] it was 65.4% [25 µM]; in [10], 28.5% [25 µM]; in [11] it was 46.6% [25 µM]; in [12] it was 68.7% [25 µM]. The growth in [13] is -31.9% [25 µM] (active); in [14], 23% [25 µM]; in assay [15], 37% [25 µM]; in assay [16] it was 31.8% [25 µM]; in [17], 92.1% [25 µM]; in assay [18] it was 38.5% [25 µM].
As for `Cc1cccc(NC(=O)c2sc3nc4c(cc3c2N)C(=O)CCC4)c1`, the growth in assay [1] was 26.2%; in [2] it was 31.6%; in [3], 52.2%; in [4] it was 44.6%; in assay [5], 40.1%; in [6], 35.3%. Moreover, the growth in assay [7] was -4.52% (active); in [8] it was 7.66% (active); in assay [9], 18.6%; in assay [10], 17.4%; in assay [11] it was 44%; in assay [12], 41.6%. Further, the growth in [13] was -52.8% (active); in assay [14] it was 26.6%; in [15], 22.6%; in assay [16], 29.3%; in assay [17], 33.7%; in assay [18], 21.4%.
Regarding `CC(C)C1=C[C@@]23CC[C@@H]4[C@](C)(CCC[C@@]4(C)C(=O)OCC#CCN4CCCC4)[C@H]2C[C@@H]1[C@H]1C(=O)OC(=O)[C@H]13`, the growth in assay [1] was 92%; in assay [2], 80.3%; in assay [3] it was 115%; in [4], 97.3%; in assay [5], 92%; in assay [6], 90.5%. Besides, the growth in assay [7] is 81.9%; in assay [8], 94.2%; in assay [9] it was 99.2%; in assay [10], 99.3%; in [11], 73.9%; in [12] it was 87.7%. In addition, the growth in assay [13] was 102%; in assay [14], 109%; in [15] it was 84.7%; in assay [16], 88.8%; in [17], 108%; in assay [18], 87.3%.
In the case of `COc1cccc(/C=C2/C(=O)N(Cc3ccco3)SC2=S)c1OC`, the growth in assay [1] is -0.493% (active); in assay [2], 74.2%; in assay [3], 81.1%; in [4], 103%; in assay [5], 102%; in assay [6] it was 97.8%. Moreover, the growth in assay [7] was 104%; in assay [8] it was 110%; in assay [9], 109%; in [10], 103%; in [11], 81.2%; in assay [12] it was 89.7%. For the same molecule, the growth in assay [13] is 84.6%; in assay [14], 98.4%; in [15], 47.3%; in assay [16], 86.4%; in [17], 108%; in assay [18], 92.2%.
